# Assay outcomes deposited in PubChem by National Center for Advancing Translational Sciences (NCATS).
# D1 antagonist: antagonists of human D1 dopamine receptor | P21728 | HEK293 TREx D1 cells, calcium flux, dopamine EC80; stronger effect = lower value | activity change, negative = inhibition, % at 10 µM | actives 3.2% (n = 360,000) | AID 504652; in the data active means activity change below about -30%; further: on the % scale 0 is the no-effect control and ±100 the full control effect
#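 Allosteric or orthosteric antagonism assessed as attenuation of the calcium response to EC80 dopamine, added 180 s after compound, in induced HEK293 Trex D1 cells loaded with no-wash calcium dye.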
# D1 agonist: human D1 receptor agonism. P21728. actives 1% (n = 360,000). HEK293 T-REx D1 cells, calcium flux, agonist mode. activation, % at 2 µM; in the data active means activation above about 30%; further: 0% is about no effect
#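 Agonism was scored from calcium flux recorded over 180 s (1 read/s) after pintool compound addition, following a 10-cycle baseline. Cells were inducible force-coupled HEK293 TREx D1, plated overnight at 30 C and loaded with no-wash calcium dye.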
# D1 PAM: potentiators of human D1 dopamine receptor; P21728; HEK293 TREx D1 cells, calcium flux, dopamine EC20 potentiation; potentiation, % at 10 µM; actives 0.036% (n = 360,000); AID 504651; in the data active means potentiation above about 30%; further: 0% is about no effect
# DRD3 antagonist: blocks the human D3 dopamine receptor; P35462; AID 652054; max response, negative = inhibition, %; D3R cells, DiscoveRx beta-arrestin luminescence, antagonist mode; stronger effect = lower value; actives 2.5% (n = 360,000); in the data active means max response below about -50%; inconclusive means no clear call, values can overlap the other calls; further: on the % scale 0 is the no-effect control and ±100 the full control effect
# Target sequence (P35462 whole entry, looked up): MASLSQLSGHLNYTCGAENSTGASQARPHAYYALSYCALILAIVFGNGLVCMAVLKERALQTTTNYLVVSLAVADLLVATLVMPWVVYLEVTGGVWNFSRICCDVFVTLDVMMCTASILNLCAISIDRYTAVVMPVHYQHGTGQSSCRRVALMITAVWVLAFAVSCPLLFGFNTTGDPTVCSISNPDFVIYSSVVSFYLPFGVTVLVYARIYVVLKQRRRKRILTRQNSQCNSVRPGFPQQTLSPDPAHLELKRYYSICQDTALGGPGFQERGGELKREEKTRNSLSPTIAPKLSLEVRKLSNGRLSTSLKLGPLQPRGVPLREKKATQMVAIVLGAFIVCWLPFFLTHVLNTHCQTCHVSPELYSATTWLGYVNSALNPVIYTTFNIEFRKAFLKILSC
#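 Cells plated overnight at 1500 cells/well, then exposed to library compounds with dopamine controls for 90 minutes at 37 degrees C. DiscoveRx reagent added for 30–60 minutes at room temperature; luminescence read, quantitative HTS format.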
# D3 ag: D3 dopamine receptor (human) agonism. P35462. D3R DiscoveRx beta-arrestin cells, luminescence, 90 min. max activation, %. actives 0.58% (n = 410,000); in the data active means max activation above about 30%; further: 0% is about no effect
#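 Agonist-mode cell screen: cells plated at 1500/well and incubated overnight at 37 °C, then exposed to library compounds for 90 min at 37 °C. Detection reagent was added for 30–60 min at room temperature, and luminescence was read.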
# Active calls of the source: *; ? = inconclusive; nt = no result given; ! = not active in a repeat. An excerpt weighted towards active compounds, which were near 6% of everything screened.
SMILES,D1 antagonist,D1 agonist,D1 PAM,DRD3 antagonist,D3 ag
Cn1c(SCc2cccc(C#N)c2)nc2ccccc2c1=O,-23.3,-1.9,-6.2,16.2,4.0
Cc1nc(Nc2ccccc2)sc1C(=O)c1ccccc1,-32.6*,12.8,-1.5,0.0,-10.3
CCC(c1nnnn1-c1ccc2c(c1)OCCO2)N1CCN(c2ccccc2)CC1 (centres undefined),nt,nt,nt,67.8,4.4
CCOc1cccc(CNC(=O)c2ccc(N3CCCC3)c(NC(=O)NCc3ccc(F)cc3)c2)c1,-34.5*,3.0,-1.1,nt,6.7
COc1cccc(OC)c1C(=O)NCCc1ccccc1,nt,nt,nt,-0.6,1.3
COC(=O)[C@@H]1CCCN1C(=O)CCc1nnc(C2CCCCC2)o1,6.7,2.7,-2.0,-15.7,2.7
O=C(CN1C(=O)NC2(CCCCC2)C1=O)Oc1ccc2c(C(F)(F)F)cc(=O)oc2c1,3.0,51.0*,-0.2,53.1,6.0
c1ccc(CN2CCC(CNc3ncnc4ccccc34)C2)cc1 (centres undefined),nt,nt,nt,-63.6*,-16.3
O=C(Nc1nnc(-c2ccc3c(c2)CCCC3)o1)c1ccc(Cl)cc1Cl,-4.7,35.6*,4.2,7.3,-10.4
O=C(O)CCC(=O)N1CC=C(c2ccccc2)CC1,2.2,2.4,-4.2,?,-22.9
O=C(NCC(c1ccco1)S(=O)(=O)c1cccs1)c1ccc(F)c(F)c1 (centres undefined),nt,1.4,-1.1,nt,1.5
Fc1ccc(CSc2ccc(-c3ccco3)nn2)cc1,-84.6*,1.1,-6.8,?,-1.4
COc1ccc(CCC(C)NCC2CCCCC2)cc1 (centres undefined),0.3,5.5,-0.8,-69.6*,-11.4
CCc1sc(C(=O)NCCc2ccc(S(N)(=O)=O)cc2)cc1Br,-30.3*,-0.7,-2.3,-8.6,-2.3
COc1ccccc1C(CNC(=O)CNC(=O)c1ccc(Cl)c(Cl)c1)N1CCCC1 (centres undefined),-38.3*,8.8,nt,?,-7.7
C[C@H]1CN([C@@H](C)CO)C(=O)c2cc(C#Cc3ccccn3)cnc2O[C@@H]1CN(C)Cc1ccccc1,nt,nt,nt,9.3,-5.1
CCOc1ccccc1N(C)S(=O)(=O)c1ccc2c(c1)N(C(C)=O)CCO2,3.6,2.6,1.4,-6.1,6.4
COc1ccc(/C=C/C(=O)c2ccc([N+](=O)[O-])o2)cc1,-8.5,0.0,-5.9,-75.3*,-28.0
C(=C\c1ccccc1)/CN1CCN(C(c2nnnn2-c2ccc3c(c2)OCCO3)C2CC2)CC1 (centres undefined),nt,nt,nt,?,40.9*
Cn1c(=O)c2c(nc(N3CCNCC3)n2Cc2cccc3ccccc23)n(C)c1=O,-9.8,4.0,-4.3,-68.8*,-8.9
Cc1cc(C)nc(SCc2ccc(C(=O)NNC(=O)Nc3cccc(Cl)c3)cc2)n1,-14.9,2.0,-7.6,-57.9*,-5.7
COc1ccc(-c2nnc(-c3cc4ccccc4oc3=O)o2)cc1,-5.1,1.4,-1.4,-7.4,4.9
COc1ccc(C(CNC(=S)NCc2ccccc2)N2CCCC2)cc1 (centres undefined),-8.6,24.5,-2.5,-57.8*,-34.8
Fc1ccc(Sc2nc(-c3ccccc3)nnc2C(F)(F)F)cc1,-1.5,12.8,-3.0,-88.2*,-17.2
O=C(Nc1ccc(N2CCN(C(=O)c3ccco3)CC2)c(Cl)c1)c1cc2ccccc2o1,-15.8,4.5,-1.4,-1.0,35.5*
SMILES,D1 antagonist,D1 agonist,D1 PAM,DRD3 antagonist,D3 ag
CC(=O)Nc1cc(C(=O)N2CCCC2)ccc1Sc1ccc(C)cc1,5.1,2.0,-2.0,34.4,41.4*
Cc1ccc(C(=O)c2oc3ccccc3c2NC(=O)c2cc(=O)c3cc(C)ccc3o2)cc1,-5.7,1.5,1.4,nt,-15.9
CCCCN(C)CCNC(=O)CCn1nc(-c2ccc(C)cc2)ccc1=O,4.2,2.0,-9.8,6.9,10.7
Cc1nc2ccccc2n1CC(O)COc1ccc(Br)cc1 (centres undefined),-20.2,11.1,-4.2,-2.9,2.0
CCCCCC1CCC(C(=O)N2CCOCC2)CC1 (centres undefined),-11.2,2.2,1.6,-2.4,1.7
CCOC(=O)c1sc(=S)n(-c2ccccc2)c1N,23.3,3.8,-2.2,19.9,3.7
CC(=O)c1cccc(NS(=O)(=O)c2c(C)nc3sc(C)cn3c2=O)c1,-12.6,13.2,-1.3,nt,0.9
Cc1ccc(N(CC(=O)NCc2ccccc2)C(=O)c2csnn2)cc1,-5.5,0.8,-2.0,-4.9,-2.2
Cc1ccc(C(=O)OCC(=O)N2CCCC2)cc1,-56.4*,0.9,-7.3,4.3,-1.7
CCOc1ccc(NC(=O)NC(C)c2c(-n3cccc3)sc3c2CCN(CC)C3)cc1 (centres undefined),-7.1,43.0*,1.6,nt,-19.3
O=C(CCc1ccccc1)Nc1ccnn1C1CCN(C/C=C/c2ccccc2)CC1,-8.3,10.9,-7.8,?,-16.2
COc1ccc(CCNc2nc(C)nc3c2nnn3Cc2ccccc2)cc1,-56.7*,-0.1,-3.0,-12.1,4.9
O=C(NCCCN1CCN(c2ccccc2F)CC1)C1CC(=O)N(C2CCCC2)C1 (centres undefined),2.3,0.9,nt,-77.2*,41.1*
O=C(NCc1nnc(SCc2ccc(F)cc2)n1-c1ccccc1)C12CC3CC(CC(C3)C1)C2,23.0,2.3,-3.1,-51.1*,0.3
COc1cccc(CSc2nc3n(n2)C(c2cccnc2)C(C(=O)Nc2ccccc2C)=C(C)N3)c1 (centres undefined),-6.6,-0.6,-1.9,nt,-4.6
NC(=O)CC[C@H](NC(=O)OCc1ccccc1)C(=O)OCc1ccc(Cl)cc1,4.0,3.1,-6.0,-4.7,4.0
O=S(=O)(c1cccc2ccccc12)N1CCN(c2ccc(Cl)c(Cl)c2)CC1,-21.4,0.4,-6.0,nt,71.5*
COc1ccccc1-c1cc(C(=O)NC(C)C)no1,nt,nt,nt,-21.3,-11.9
CCCCn1nc2cc(C(=O)NCc3ccccc3OC)ccc2c1OCC,-0.1,2.6,-2.3,19.8,6.0
C[C@H]1CN([C@@H](C)CO)S(=O)(=O)c2ccc(Br)cc2O[C@H]1CN(C)C(=O)Cc1ccncc1,nt,nt,nt,0.0,6.9
COc1ccc(CCNC(=O)CCC(=O)N2CC(C)Oc3ccc(Cl)cc32)cc1OC (centres undefined),-57.6*,-0.7,-7.9,17.6,-6.8
O=[N+]([O-])c1cc(Cl)cc(/C=N/n2cnnc2)c1O,-17.6,2.3,0.6,-56.9*,-11.6
COc1cccc(OCc2cc(C(=O)N(C)C3CCOCC3)no2)c1,-55.7*,6.1,-10.4,16.9,2.3
Cc1ccc(-n2c3c(cc(C(=O)Nc4cccc(Cl)c4)c2=O)C(=O)CC(C)(C)C3)cc1,20.9,2.9,1.4,nt,-15.9
CCOC(=O)C1(C(F)(F)F)N=C(c2cccnc2)OC(N2CCOCC2)=N1 (centres undefined),1.8,0.5,-7.6,-58.9*,-2.5
CCOC(=O)c1cc2c(=O)n3ccccc3nc2n(CC(C)C)c1=NC(=O)COc1ccc(Cl)cc1,-38.9*,-0.7,-0.2,nt,-12.5
CCCc1nc(C(C)(C)O)c(C(=O)O)n1Cc1ccc(-c2ccccc2-c2nn[nH]n2)cc1,-43.0*,0.1,-0.2,nt,nt
CC(C)(C)OC(=O)Cc1nnc(C(C(=O)OCc2ccccc2)c2ccccc2)s1 (centres undefined),3.9,15.4,-1.6,nt,nt
